Assay results reported in the supplement of paper PMC6555819.

Columns and labels:
Test in all cases: PBM binding z-score (relative to random genomic background probes); higher = stronger binding; sequences stand for … in GC…GCGATTGACAGCGTAGAATGAAGG
[1] = system: PPARg:RXRa DBDmut IVT, anti-RXR (DBD mutation: RXRa K156A/R161A, NR concentration 270 nM, RXRa partner concentration 90 nM)
In short: (§1)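 Ligand-free nuclear receptor dimers were applied to custom Agilent 4×180K protein-binding microarrays whose double-stranded probes carried direct-repeat seeds, single-nucleotide variants, half-site ablations and random human genomic background sequences in 34-nt variable regions. Incubation lasted 1 h. Binding z-scores were computed against the random background probes from regression-normalized fluorescence.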

[2] = system: PPARg:RXRa IVT, anti-PPARg (NR concentration 270 nM, RXRa partner concentration 90 nM)
In short: as §1

[3] = system: PPARg DBDmut:RXRa IVT, anti-PPARg (DBD mutation: PPARg1 K132A/R137A, NR concentration 270 nM, RXRa partner concentration 90 nM)
In short: as §1

[4] = system: PPARg DBDmut IVT, anti-PPARg (DBD mutation: PPARg1 K132A/R137A, NR concentration 270 nM)
In short: as §1

[5] = system: PPARg homodimer (NR concentration 180 nM)
In short: as §1

[6] = system: PXR:RXRa (NR concentration 270 nM, RXRa partner concentration 90 nM)
In short: as §1

[7] = system: PXR homodimer (NR concentration 270 nM)
In short: as §1

[8] = system: RARa:RXR (NR concentration 270 nM, RXRa partner concentration 90 nM)
In short: as §1

[9] = system: RARa homodimer (NR concentration 270 nM)
In short: as §1

[10] = system: RARb:RXRa (NR concentration 270 nM, RXRa partner concentration 90 nM)
In short: as §1

Sequence | PBM binding z-score [1] | PBM binding z-score [2] | PBM binding z-score [3] | PBM binding z-score [4] | PBM binding z-score [5] | PBM binding z-score [6] | PBM binding z-score [7] | PBM binding z-score [8] | PBM binding z-score [9] | PBM binding z-score [10]
CCTGCTATGTCATGGTCAGCTAATCTACAGTATG | 0.893 | 0.445 | 0.205 | 0.546 | -0.0268 | -0.217 | -0.359 | -0.187 | -0.218 | 0.913
ATCTCTAGGTAAACATAGTTCAGTGAATGCAAAT | 2.31 | 2.59 | 0.983 | 1.45 | 1.28 | 1.35 | 0.955 | 0.73 | 1.3 | 1.01
TCATATAGGTAAATGCTATGTGAAAGTCCGATCT | 3.59 | 2.05 | 1.25 | 1.39 | 0.542 | 0.621 | -0.0684 | 0.813 | 1.29 | 0.304
GCTAGAAGGCCATTTGGGTCACTCAATGACGGGC | 1.13 | 1.97 | -0.158 | -0.532 | 0.149 | 1.19 | 1.2 | 1.08 | -0.572 | 2.2
CAATCTAGGTCAAGAGGTCAAAGTCCGCTTCCCG | 8.4 | 8.71 | 5.68 | 4.57 | 9.94 | 6.5 | 3.63 | 8.3 | 5.1 | 5.36
ACTAGTAGGCCAAGTTTGGGTCACTCAAACAAAG | 5.38 | 4.97 | 0.793 | 0.699 | 0.944 | 0.935 | -0.0858 | 1.74 | -0.227 | 2.11
CGAACTAGGTCACAACAGGACAGTGAAGGATGAT | 8.41 | 8.69 | 2.32 | 1.05 | 1.54 | 1.85 | 0.241 | 1.87 | 0.573 | 3.79
CAAACTAGATCAAGGTCAAAGTCGGTTTGTGCCA | 3.37 | 3.93 | 1.86 | -0.496 | 1.73 | 4.01 | 1.98 | 3.96 | 0.755 | 3.92
CGAACTAGGTCAAGGACAGTCAATCTCCGCACGC | 8.01 | 8.24 | 1.66 | 1.8 | 1.37 | 1.25 | 0.00572 | 2.09 | 0.256 | 4.08
AGGATGAGGTTACCAAAGATCAGGGAAACGCTTG | 0.68 | 1.09 | 0.557 | 0.461 | 1.12 | 1.47 | 0.27 | 2.02 | 0.36 | 2.12
CTACCAAGGTGAACAAGGTCGTGGATTACTATTC | 2.25 | 3.01 | 1.26 | -0.0966 | 1.98 | 2.46 | 0.298 | 2.92 | 0.0898 | 2.45
CCGATTGGGGCAAAGGTTACCATACTCAGTACGA | 2.91 | 4.24 | 0.329 | 0.0522 | 1.15 | 2.32 | -0.232 | 3.81 | -0.223 | 2.31
